# Inconclusive results are not listed. A call without a number means that no potency is given here. Active and inactive are the calls of the source. Calls come from the whole dose curve; as a rule, active = well fitted cell-killing curve with a large enough effect; inconclusive = small, poorly fitted or top-dose-only effect, or effect the other way; inactive = no such curve, though single readings can be large or run the other way.
# Assay: Quantitative High-Throughput drug screen in 47 multiple myeloma cell lines against the NCATS MIPE library collection: KMM1_JCRB cell viability assay (AID 1918960); note: nearly all actives have a fitted effect of over 30% in size
# Settings: KMM1 myeloma viability, CellTiter-Glo ATP luminescence, 48 h; series mostly up to 45.8 µM
# From the text: PI: Beverly A. Mock Ph.D.
# Laboratory of Cancer Biology and Genetics,
# Center for Cancer Research, National Cancer Institute,
# National Institute of Health, Bethesda, Maryland
# Drug resistance and disease progression are common in multiple myeloma (MM) patients, underscoring the need for new therapeutic combinations. […] We hypothesized that effective combinations would reduce MYC expression and enhance p16 activity. […] These preclinical data identify potentially useful drug combinations for evaluation in drug-resistant MM and reveal potential mechanisms of combined drug sensitivity.
# Described herein is the primary MIPE qHTS used to cherrypick compounds. Validated compounds were then further tested for potential synergistic activiy.
# [1] Peat TJ, Gaikwad SM, Dubois W, Gyabaah-Kessie N, Zhang S, Gorjifard S, Phyo Z, Andres M, Hughitt VK, Simpson RM, Miller MA, Girvin AT, Taylor A, Williams D, D'Antonio N, Zhang Y, Rajagopalan A, Flietner E, Wilson K, Zhang X, Shinn P, Klumpp-Thomas C, McKnight C, Itkin Z, Chen L, Kazandijian D, Zhang J, Michalowski AM, Simmons JK, Keats J, Thomas CJ, Mock BA. Drug combinations identified by high-throughput screening promote cell cycle transition and upregulate Smad pathways in myeloma. Cancer Lett. 2023 Aug 1;568:216284. doi: 10.1016/j.canlet.2023.216284. Epub 2023 Jun 24. PMID: 37356470; PMCID: PMC10408729.
# SEQUENCE No. (e.g., 1, 2, 3, etc.); […] (e.g., Cells, Incubation, Reagent, etc.); VALUE and DESCRIPTION.
# 1; Cells; 5 uL; white, solid bottom 1536-well Greiner assay plate.
# 2; Compounds; 23 nL; Kalypsis pin tool (Wako USA) equipped with a 1536-well pin head to transfer to the assay plates.
# 3; Incubation; 48 hours; 37C incubation.
# 4; Reagent;5uL; CellTiter Glo (Promega).
# 5; Detector; 425V; Luminescence; Viewlux PerkinElmer.
# NOTES (numbers refer to Sequence numbers above)
# 1. The cell-based screening methods employed in this study were like those previously published. Briefly, the corresponding myeloma cell lines were screened in 1,536-well plates with 500 cells, 5-uL per well for inhibition of cell viability (assessed by measuring ATP levels with CellTiterGlo).
# 2. NCATS MIPE 4.0 library of approved and investigational drugs were added using the Kalypsis pin tool. Wells treated with DMSO only for 100% viability and media only cells for 0% viability were used as controls.
# 3. The assay plates were covered and incubated for 48 hours in a 37C, 5% CO2 incubator with controlled humidity.
# 4. After 48 hours, CellTilter-GloTM luminescent substrate mix (Promega) reagent was added to the assay plate and plates we incubated for 5 min at room temperature.
# 5. Signal was measured as median relative luminescence units on a ViewLux (PerkinElmer) multiplate reader.
# [1] Heske CM, Davis MI, Baumgart JT, Wilson K, Gormally MV, Chen L, Zhang X, Ceribelli M, Duveau DY, Guha R, Ferrer M, Arnaldez FI, Ji J, Tran HL, Zhang Y, Mendoza A, Helman LJ, Thomas CJ. Matrix Screen Identifies Synergistic Combination of PARP Inhibitors and Nicotinamide Phosphoribosyltransferase (NAMPT) Inhibitors in Ewing Sarcoma. Clin Cancer Res. 2017 Dec 1;23(23):7301-7311. doi: 10.1158/1078-0432.CCR-17-1121. Epub 2017 Sep 12. PMID: 28899971; PMCID: PMC6636827.
# Potency is the fitted concentration of half-maximal effect.
row,Structure (SMILES),Potency
1,C[C@]12CCC(=O)C=C1CC[C@@H]1[C@H]3CC[C@](C)(O)[C@@]3(C)CC[C@@H]12,10.8 µM (active)
2,O=C(O)CCCc1ccc(N(CCCl)CCCl)cc1,inactive
3,C[C@]12CC[C@@H]3c4ccc(OC(=O)N(CCCl)CCCl)cc4CC[C@H]3[C@@H]1CC[C@@H]2OP(=O)(O)O,inactive
4,CC(C)C[C@H](CN)CC(=O)O,inactive
5,COc1cc(OC)c(OC)cc1C=O,inactive
6,C[C@]12CC[C@H]3[C@@H](CC[C@@]45O[C@H]4C(O)=C(C#N)C[C@]35C)[C@H]1CC[C@H]2O,inactive
7,CC(C)c1cccc(C(C)C)c1O,inactive
8,CN1C(=O)CCS(=O)(=O)C1c1ccc(Cl)cc1 (stereo unspecified),inactive
9,CN1C(=O)COc2c(C(=O)NC3CN4CCC3CC4)cc(Cl)cc21 (stereo unspecified),inactive
10,C[C@](O)(CS(=O)(=O)c1ccc(F)cc1)C(=O)Nc1ccc(C#N)c(C(F)(F)F)c1,8.33 µM (active)
11,CCC1(c2ccc(N)cc2)CCC(=O)NC1=O (stereo unspecified),inactive
